According to PMC7819943, “Rice protein-binding microarrays: a tool to detect cis-acting elements near promoter regions in rice”:
In all, about 39,000 sequences were measured (“fluorescence intensity (a.u.)”: median about 4,300, highest 2% from about 39,000 on). The entries come from a sample that favours the highest values as a whole.

biological target: T1, OsSMF1 (Oryza sativa, UniProt Q6ZLB0 1-436); test: protein-binding microarray (RPBM); PBS, 2% BSA, 51.3 ng/ul salmon testes DNA, 50 uM zinc acetate, 200 nM TF, 25 C, 1 h; high values mean tight binding; conditions: protein: recombinant; tags: N-terminal polyhistidine and DsRed monomer fusion (pET32a); chain copies: 2; label: CyDye5-dUTP incorporated in the synthesized complementary strand; 3' TTTTT single-stranded linker to array surface; dsDNA, one strand shown
T1 sequence: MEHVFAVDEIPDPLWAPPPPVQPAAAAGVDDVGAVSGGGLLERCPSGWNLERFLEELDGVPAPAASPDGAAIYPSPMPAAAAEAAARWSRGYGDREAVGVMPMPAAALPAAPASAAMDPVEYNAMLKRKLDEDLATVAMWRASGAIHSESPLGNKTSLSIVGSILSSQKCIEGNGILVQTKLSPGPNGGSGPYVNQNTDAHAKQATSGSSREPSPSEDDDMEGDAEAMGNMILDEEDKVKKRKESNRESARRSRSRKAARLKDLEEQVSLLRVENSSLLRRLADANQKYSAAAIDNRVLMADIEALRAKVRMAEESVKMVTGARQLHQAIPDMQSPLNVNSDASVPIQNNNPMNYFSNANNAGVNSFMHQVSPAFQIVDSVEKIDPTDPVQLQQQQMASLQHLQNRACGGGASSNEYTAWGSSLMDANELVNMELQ
Summary of the method: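 Binding signal is defined as the fluorescence intensity of each feature in arbitrary units, read on an Axon 4000B scanner. Transcription factors with N-terminal polyhistidine and DsRed fusions came from E. coli BL21-CodonPlus and were purified on Ni–NTA. They were incubated at 200 nM for 1 h at 25 °C on a custom Agilent array that had been made double-stranded with Cy5-dUTP, with 50 µM zinc acetate present, and the array was washed.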

Row | Sequence | binding signal
1 | GCCGGTCGAACCGCCCGAACACCTACGGTCAGACCGCTGCCGGAGTCACCTAGTGCAG | 3360 fluorescence intensity (a.u.)
2 | TATAATGTTTGGGTGCGTTTAATTCTATTTGAATTACACTCGGAGTCACCTAGTGCAG | 48000 fluorescence intensity (a.u.)
3 | ACCCATAGAGATCGACACTATAGGTACCGGAATAACTAAACGGAGTCACCTAGTGCAG | 63800 fluorescence intensity (a.u.)
4 | AGGGCGAGGAGGCGCTTGAGGGCGTCGAGCTTGTCGGCATCGGAGTCACCTAGTGCAG | 28400 fluorescence intensity (a.u.)
5 | CACACCCTTACTGTAGCTATCACTGCACAAAGCCAAAACCCGGAGTCACCTAGTGCAG | 43600 fluorescence intensity (a.u.)
6 | TTTGCTCGTTGGCAGCGGCCAGCAGGCACGTGTAACGGCGCGGAGTCACCTAGTGCAG | 4190 fluorescence intensity (a.u.)
7 | ATTAGTATTCCCTCCCATCATTAATATATGACGTTAGTGTCGGAGTCACCTAGTGCAG | 4550 fluorescence intensity (a.u.)
8 | GATTCGTTGAATACCGTCATTATTGGTGGGTTATCATCATCGGAGTCACCTAGTGCAG | 3490 fluorescence intensity (a.u.)
9 | TAAAATTATTATATTTTATAAGAAAGGTAACAAGTAAACACGGAGTCACCTAGTGCAG | 28600 fluorescence intensity (a.u.)
10 | CTCCTAGCAGCAACAGGGCCACGTTTGCTCTGCGAACAGGCGGAGTCACCTAGTGCAG | 4590 fluorescence intensity (a.u.)
11 | ATTCCAATTCCAGCTCAATGCTGCACGGAATCTCCTCTTCCGGAGTCACCTAGTGCAG | 4140 fluorescence intensity (a.u.)
12 | GCCTTCCGTTCCGCTCCTCTACCGCCGCGTCAAGATTCCCCGGAGTCACCTAGTGCAG | 4950 fluorescence intensity (a.u.)
13 | TTCAGATGTACAATTTTGCTGGATTACTAGTAGTTTTCTTCGGAGTCACCTAGTGCAG | 17600 fluorescence intensity (a.u.)
14 | AGGGAAAAGAGGAGACGGGAGGAAAGGAACGGAGGAGATGCGGAGTCACCTAGTGCAG | 3340 fluorescence intensity (a.u.)
15 | TTATTAAGCCTAATTAATCCATCATTAGTAAATATTTACTCGGAGTCACCTAGTGCAG | 3780 fluorescence intensity (a.u.)
16 | TGACACCGTCGCCACCTCGCCACCCATCCATTTCCATTGCCGGAGTCACCTAGTGCAG | 3650 fluorescence intensity (a.u.)
17 | TCGATCGACATGGTGAATTGGCGATCGGGTTGGCTCGGCTCGGAGTCACCTAGTGCAG | 3170 fluorescence intensity (a.u.)
18 | TTAACGTGTACCACTACATGCATGCAGTGACGACAGTCAGCGGAGTCACCTAGTGCAG | 3150 fluorescence intensity (a.u.)
19 | TGCCCGGCTCGGCTACCCCGTCGCCACCGCCGTTCGTTTCCGGAGTCACCTAGTGCAG | 3190 fluorescence intensity (a.u.)
20 | AGGAATGCATTTGTGGTGGGTGCAGGTGCGCGGGTGGCGACGGAGTCACCTAGTGCAG | 3340 fluorescence intensity (a.u.)
21 | TGAAAATTTGTACACGTAAGTAATAGATGGTACCAATAGACGGAGTCACCTAGTGCAG | 5890 fluorescence intensity (a.u.)

Row | Sequence | binding signal
22 | CGGCCCAGCAGGCGAGCGTGACGTGGACCGGTCGTTTCGCCGGAGTCACCTAGTGCAG | 5650 fluorescence intensity (a.u.)
23 | TTCTTCCCTTCACATAGGAATTGGATGATGTGGAGACTTTCGGAGTCACCTAGTGCAG | 7630 fluorescence intensity (a.u.)
24 | AATCTATATGTTATCGTCCTCCTCTTGCGTGTGGCTAGTTCGGAGTCACCTAGTGCAG | 3750 fluorescence intensity (a.u.)
25 | ATCGATCAGGCAATGAACCCATTATTGTTTGCCTCCAAAACGGAGTCACCTAGTGCAG | 34100 fluorescence intensity (a.u.)
26 | AGAGCGATCTGATCGACCGAGTTGTGTCATGCCGTACTACCGGAGTCACCTAGTGCAG | 4330 fluorescence intensity (a.u.)
27 | TACTTAGTAGCTAGGAGCTATATTGGTTGGAAAGGAGCGCCGGAGTCACCTAGTGCAG | 51200 fluorescence intensity (a.u.)
28 | GGCGTATTCCAAAAGCCTTGGCCACCATTATTGCGTGGCACGGAGTCACCTAGTGCAG | 6820 fluorescence intensity (a.u.)
29 | TTTTATTTCTACTGCCACGTAGGTGCCACGTCAACGCCACCGGAGTCACCTAGTGCAG | 49800 fluorescence intensity (a.u.)
30 | GATAAAGGTCTCTATTTGCATGACATATATCGTTACTATACGGAGTCACCTAGTGCAG | 3570 fluorescence intensity (a.u.)
31 | CTCCACACAGACACACATCCCACCCCACCCACATACACACCGGAGTCACCTAGTGCAG | 3610 fluorescence intensity (a.u.)
32 | TATTTGTATTATGTTGCAAATGTTGCAATATATATATTTACGGAGTCACCTAGTGCAG | 15300 fluorescence intensity (a.u.)
33 | ATGCCACATAAACCCTACGTCAATGCCACGTGGGACAAAGCGGAGTCACCTAGTGCAG | 22600 fluorescence intensity (a.u.)
34 | GGAGTGGCGGGGTTGCGGCATTGGGAGCTGACGTGGCCGCCGGAGTCACCTAGTGCAG | 25400 fluorescence intensity (a.u.)
35 | AATAGTAGGCTATAAGCCGGCTAAATGCTGAGGTGGAGGACGGAGTCACCTAGTGCAG | 5420 fluorescence intensity (a.u.)
36 | TTTATTAATATATATATATATATATATATATATATATATACGGAGTCACCTAGTGCAG | 7400 fluorescence intensity (a.u.)
37 | AAATACGGAGAGAAGAAGGCTCACTAAGCGCGCTTACTATCGGAGTCACCTAGTGCAG | 42500 fluorescence intensity (a.u.)
38 | TTGTCGCAGGTTGCTGACTGTTCCTCGAGGGAGTTCTCGGCGGAGTCACCTAGTGCAG | 6980 fluorescence intensity (a.u.)
39 | TTCAAATGCCACCTAAGCGCCACGTCAACCCCATAGACTGCGGAGTCACCTAGTGCAG | 39500 fluorescence intensity (a.u.)
40 | TTTGTGGTTGGAGGTTATGAATCATACTCGAGGCATAGTTCGGAGTCACCTAGTGCAG | 22000 fluorescence intensity (a.u.)
41 | GGTGTGGCGTGAGCGTGACACGGTGTCAACTGTCAAGTGTCGGAGTCACCTAGTGCAG | 3400 fluorescence intensity (a.u.)
42 | AAACTTATTTGGCCATGGTGTCATCGGGGTTGGCGTTTAGCGGAGTCACCTAGTGCAG | 3860 fluorescence intensity (a.u.)
